Screening data (PubChem)
In the library only some 1.1% were active in any assay of this set; here they are far more common.
HTR5A ag: HTR5A agonism, opioid heterodimer counter-screen. P47898. HTR5A agonist assay, luminescence, cell-based. activation, % at 9.3 µM. actives 0.61% (n = 340,000); in the data active means activation mostly above about 9.5%, no sharp cut-off; inactive means mostly below about 7.6%;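 further: 0% = cells with vehicle only and 100% = reference agonist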
Target sequence (P47898 whole entry, looked up): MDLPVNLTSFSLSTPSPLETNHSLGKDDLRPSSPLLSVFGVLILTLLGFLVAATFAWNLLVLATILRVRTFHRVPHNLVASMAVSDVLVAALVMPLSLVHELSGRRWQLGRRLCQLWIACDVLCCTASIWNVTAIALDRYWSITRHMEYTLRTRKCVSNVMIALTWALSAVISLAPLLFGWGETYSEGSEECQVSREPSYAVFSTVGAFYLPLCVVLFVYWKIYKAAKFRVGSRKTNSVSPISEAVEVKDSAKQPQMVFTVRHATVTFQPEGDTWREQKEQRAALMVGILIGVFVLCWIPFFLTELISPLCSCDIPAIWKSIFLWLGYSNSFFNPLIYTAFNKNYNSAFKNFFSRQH
MOR-DOR ag: OPRM1-OPRD1 heterodimerization agonism; activation, % at 9.3 µM; AID 504326; actives 0.3% (n = 340,000); P35372+P41143; cells, luminescence;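 further: 0% = vehicle-treated cells and 100% = reference agonist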
OPRM1-OPRD1 inv: inverse agonists of human mu-delta opioid receptor heterodimerization. AID 504357. cell-based MOR-DOR heterodimer luminescence, inverse agonism. P35372+P41143. inhibition, % at 9.3 µM. actives 0.21% (n = 340,000); in the data active means inhibition above about 22%, passing the limit was not always enough;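 further: 0% = cells with DMSO and 100% = wells without cells with DMSO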
HTR5A inv ctr: HTR5A inverse agonism, opioid heterodimer counter-screen | P47898 | HTR5A cell line, luminescence | inhibition, % at 9.3 µM | actives 0.083% (n = 340,000); in the data active means inhibition mostly above about 23%, no sharp cut-off; inactive means mostly below about 18%;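 further: 0% = cells with DMSO and 100% = no-cell wells with DMSO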
OPRM1-D1 ag cf: confirmation of human OPRM1-OPRD1 heterodimerization agonists | shares compounds with MOR-DOR ag | cells, MOR-DOR heterodimerization, luminescence complementation | activation, % at 9.3 µM | actives 45% (n = 830) | AID 504904;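 further: 0% = vehicle-treated cells and 100% = reference agonist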
HTR5A ag ctr2: HTR5A agonism, opioid heterodimer counter-screen. shares compounds with MOR-DOR ag. HTR5A agonist counterscreen, cell luminescence. activation, % at 9.3 µM. actives 8% (n = 830); in the data active means activation above about 17%;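 further: 0% = vehicle-treated cells and 100% = reference agonist response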
Starred values were filed as active, the others as inactive; i = inactive; x = not tested or not shown. Unless noted, no stated cut-off is given here; in the data, active means activation above about 18%; inactive means the rest.

SMILES | HTR5A ag | MOR-DOR ag | OPRM1-OPRD1 inv | HTR5A inv ctr | OPRM1-D1 ag cf | HTR5A ag ctr2
CCc1ccc(OCC(=O)Nc2ccc(S(=O)(=O)N3CCCC3)cc2)c(Br)c1 | -2.7 | 19.4* | -103.7 | -13.5 | 1.0 | -4.5
Cc1nn(CCC(=O)NNC(=S)Nc2ccc([N+](=O)[O-])cc2)c(C)c1[N+](=O)[O-] | 0.0 | -4.5 | 24.1 | 7.9 | x | x
CN(C)C(=O)/C(=C\c1ccncc1)NC(=O)c1ccccc1 | 4.4 | -2.9 | 14.4 | 7.1 | x | x
CCN(Cc1ccccc1)S(=O)(=O)c1ccc(C(=O)N(CCCN(C)C)c2nc3c(C)c(C)ccc3s2)cc1 | 6.2 | 31.3* | -172.1 | -15.5 | 40.5* | 0.8
O=C(NCC(=O)N1CCN(C(=O)c2ccco2)CC1)c1ccc(Br)cc1 | -1.9 | -1.9 | 10.7 | 6.9 | x | x
CCN(Cc1ccccc1)S(=O)(=O)c1ccc(C(=O)N(CCCN(C)C)c2nc3cc4c(cc3s2)OCO4)cc1 | 2.8 | 25.1* | -138.4 | -8.0 | -0.3 | -3.0
O=C(N[C@H]1C/C=C\C[C@H](CC(=O)N(CCO)Cc2ccccc2)C(=O)N[C@H](Cc2c[nH]c3ccccc23)COC1=O)OCC1c2ccccc2-c2ccccc21 | -1.1 | 28.6* | -154.0 | -6.7 | 35.2* | 4.3
O=C(NCC(c1ccc(F)cc1)N1CCOCC1)c1cc(F)c(F)c(F)c1F (configuration not stated) | 0.7 | 2.0 | -14.4 | -1.8 | x | x
COc1ccc(C[C@H]2CN3C(=NC[C@@H]3Cc3ccccc3)N2CCNC(=O)c2ccc(C)c(Br)c2)cc1 | 8.0 | 22.4* | -125.7 | 1.1 | 0.2 | -2.3
CCOc1ccc(C(=O)COC(=O)c2nc3nccc(C)n3n2)cc1 | -2.7 | -3.4 | 13.6 | 0.1 | x | x
c1ccc(-c2nc(C3CCCCC3)c3sccc3n2)cc1 | -6.0 | 1.2 | -6.5 | -5.3 | x | x
Cc1ccc2sc(N(CCCN(C)C)C(=O)c3ccc(S(=O)(=O)N4CCc5ccccc5C4)cc3)nc2c1C | -4.9 | 21.4* | -136.1 | -11.2 | 0.3 | 1.3
CN(C)C(CNC(=O)CCc1c[nH]c2ccccc12)c1ccccc1 (configuration not stated) | 0.7 | 137.8* | i | -2.5 | 19.6* | 9.0
COc1ccc(C(=O)C(CCCCC(CN(C)C)C(=O)c2ccc(OC)cc2)CN(C)C)cc1 (configuration not stated) | -2.1 | 0.0 | -0.2 | -4.1 | x | x
O=C(c1ccc(-c2cccc(C(F)(F)F)c2)o1)N1CCCCCCC1 | 3.6 | 2.6 | -13.7 | -9.8 | x | x
COc1ccc(NS(=O)(=O)c2cccc(C(=O)NCC(c3ccccc3OC)N3CCCC3)c2)cc1 (configuration not stated) | 1.6 | -0.5 | 3.4 | -21.3 | x | x
COc1ccc(S(=O)(=O)N2CCOCC2)cc1C(=O)NCc1c(C)nn(Cc2ccccc2)c1C | 4.2 | -0.5 | 2.0 | -11.5 | x | x
Cc1ccc(C(=O)NN2C(=O)/C(=C/c3cn(C)c4ccccc34)SC2=S)cc1 | 3.5 | -1.6 | 9.4 | -9.3 | x | x
CCOc1ccc(C(=O)C(CCC(CN(C)C)C(=O)c2ccc(OCC)cc2)CN(C)C)cc1 (configuration not stated) | 14.4* | 28.9* | -134.8 | -60.0 | -4.2 | -8.9
CCN(CC)CCOC(=O)/C=C/c1ccccc1 | 0.5 | -2.7 | 14.2 | -11.8 | x | x
Cc1ccc(S(=O)(=O)Nc2cccc(C(=O)NCC(c3ccccc3)N(C)C)c2)cc1F (configuration not stated) | -7.6 | 50.5* | -262.6 | 18.6 | 0.2 | -0.3
CC(C)(C)c1ccc(OCC(=O)Nc2ccc3c4c(cccc24)C(=O)NC3=O)cc1 | -3.0 | 19.1* | -95.5 | -1.5 | -0.1 | 0.4
CCN(CC)CCn1c2ccccc2c(=O)c2c(O)ccc(O)c21 | 0.6 | 19.5* | -100.2 | -2.1 | 9.4 | 0.5
O=C(Nc1ccc2c(c1)C(=O)N(c1ccccc1)C2=O)c1cccs1 | 5.5 | 18.4* | -91.5 | -23.4 | 17.0 | 9.1
O=C(NCC(c1ccc(F)cc1)N1CCOCC1)c1ccc(-c2ccccc2)cc1 (configuration not stated) | -1.7 | 20.9* | -78.3 | 14.6 | 1.4 | -3.3
COc1cccc(NC(C(=O)Nc2cccc(C(C)=O)c2)c2ccccc2)c1 (configuration not stated) | 4.0 | 1.0 | -5.6 | 2.6 | x | x
COc1cc(/C=N/Nc2ccc([N+](=O)[O-])cc2S(=O)(=O)N2CCOCC2)cc(OC)c1OC | 1.5 | -2.5 | 13.4 | -1.8 | x | x
CCOc1cc(C)c(S(=O)(=O)Nc2ccc(F)cc2)cc1C | 10.0 | 18.9* | -96.4 | -10.7 | 10.6 | 3.6
